Source: PubChem BioAssay (The Scripps Research Institute Molecular Screening Center)
The list is not random: actives were taken first. Their share in the collection is about 3.5%.
MITF inh = human MITF inhibition, primary screen | inhibition, % at 2.6 µM | actives 0.91% (n = 650,000) | AlphaScreen MITF homodimerization, bead proximity signal | AID 1259374; in the data active = inhibition above about 50%
GPR151 ag = activates the human receptor GPR151. Q8TDV0. PathHunter beta-arrestin GPR151 cells, luminescence. activation, % at 11.2 µM. actives 1% (n = 650,000); in the data active = activation above about 4.9%
TEAD-YAP block = TEAD-YAP interaction inhibition; HEK-TIYL cells, TEAD-Gal4/YAP UAS-luciferase luminescence; inhibition, % at 9.12 µM; actives 1.4% (n = 640,000); AID 1259422; in the data active = inhibition above about 32%
FBW7 act = human FBW7 E3 ligase activation, primary screen | AlphaScreen FBW7–phospho-cyclin E peptide binding, activator screen | normalized activity (activation), % at 26.1 µM | actives 0.13% (n = 650,000) | AID 1259310; in the data active = normalized activity above about 1.9%;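 note: purified mutant Fbw7 with reduced substrate affinity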
Numbers stand for hits; i = inactive.

SMILES | MITF inh | GPR151 ag | TEAD-YAP block | FBW7 act
CC[C@@]1([C@@H]2O[C@@H]([C@H]3O[C@@](O)(CO)[C@H](C)C[C@@H]3C)C[C@@H]2C)CC[C@H]([C@]2(C)CC[C@]3(C[C@H](O)[C@@H](C)[C@@H]([C@@H](C)[C@@H](OC)[C@H](C)C(=O)O)O3)O2)O1 | i | i | 78.7 | i
O=C(/C=C/c1ccco1)NC(=S)Nc1ccccc1 | i | i | i | i
COc1ccc(-n2c(=O)[nH]cc(C(=O)Nc3cccc(C)c3)c2=O)cc1 | i | i | i | i
Cc1ccc2oc(-c3ccc(N)cc3)nc2c1 | i | i | 69 | i
CC(=O)c1ccc(-c2ccc(C=C3C(=O)N(C)C(=S)N(C)C3=O)o2)cc1 | i | i | i | i
CN(C)c1c2c(c(C#N)c3nc4ccccc4n13)CCC2 | i | i | i | i
N=c1sc2c(n1CC(=O)c1ccc(F)cc1)CCCC2 | i | i | 56 | i
CC1=CC(=C2C(=O)c3ccccc3C2=O)C=C(C)N1C(C)C | i | i | 67 | i
COc1cc(OC)cc(C(=O)N/N=C\c2ccc(OCC(N)=O)cc2)c1 | i | i | 56 | i
CCOc1cc(/C=N/NC(=O)Cn2c3ccccc3c(=O)c3ccccc32)ccc1O | i | i | 59 | i
CCCCOC(=O)CSc1nnc(-c2ccc(N(C)C)cc2)o1 | i | i | 41 | i
Cc1c([N+](=O)[O-])c2nsnc2c2nsnc12 | i | i | i | i
O=C(CCl)N(C1CC1)C1CCS(=O)(=O)C1 (stereo unspecified) | i | i | 54.2 | i
CCN(CC)S(=O)(=O)c1cc(C(=O)Nc2ccc(Br)cc2)ccc1OC | i | i | 47 | i
CCN(CC)c1ccc2cc(/C(N)=N/NC(C)=O)c(=O)oc2c1 | i | i | 41 | i
CCOC(=O)c1ccc(Cl)c(S(=O)(=O)Nc2ccccc2)c1 | i | i | i | i
Cc1ccc(-c2ncn(-c3ccc(Nc4nccc(-c5cncc(N6CCOCC6)c5)n4)cc3)n2)cn1 | i | i | i | i
COc1ccc(C(=O)N2CCN(C(=O)CCC3(Cc4ccco4)CCC(=O)N3)CC2)cc1 (stereo unspecified) | i | i | i | i
COCCNC(=O)c1sc2ncnc(NCc3cc4ccccc4s3)c2c1C | i | i | i | i
CC(C)n1cnc2c(NCc3nc4ccccc4[nH]3)nc(Nc3ccc(N4CCOCC4)cc3)nc21 | i | i | 57 | i
O=S(=O)(O)c1ccc(N/N=C/C2=C(N3CCOCC3)C(=C\c3ccccc3)/CC2)cc1 | i | i | i | i
O=C(Nc1ccc2ccccc2c1)c1ccc(C2CCCCC2)cc1 | i | i | 34 | i
COc1ccc(NC(=O)COC(=O)c2ccc(CO)cc2)c([N+](=O)[O-])c1 | i | i | i | i
CCOc1ccc(/C=C2/C(=O)ON=C2C)cc1Br | 55 | i | i | i
CCOC(=O)c1nc(Nc2ccc(OCC)cc2)c2ccccc2n1 | i | i | i | i
SMILES | MITF inh | GPR151 ag | TEAD-YAP block | FBW7 act
CN(C(=O)C1CC1)c1ccccc1C(=O)NCc1ccccc1 | i | i | i | i
CCOC(=O)c1[nH]c(C)c(C(=O)Nc2cccc(Cl)c2)c1C | i | i | 46.0 | i
O=C(Nc1ccc(F)cc1)c1ccc(Cl)cc1Cl | i | i | i | i
O=C(Cn1ncc2ccccc21)Nc1ccc(Br)cn1 | i | i | 38 | i
O=C(Cc1ccccc1Cl)Nc1nc2c(s1)CCCC2 | i | i | i | i
CC(C)n1c(Nc2ccccn2)nc2c(Nc3ccc(Oc4ccccc4)cc3)ncnc21 | i | i | 56 | i
C[C@H](NC(=O)N1CCC2(CC1)NCCc1c2[nH]c2ccc(Cl)cc12)c1ccccc1 | i | i | 37 | i
O=C(CSc1nnnn1C1CCCC1)N1CCOCC1 | i | i | i | i
CCCn1c(N)c(C(=O)CCl)c(=O)n(C)c1=O | i | i | i | i
COc1cc(C=O)ccc1OCc1cccc(C(=O)O)c1 | i | i | 71.0 | i
COc1cc(NCC2CC=CCC2)cc(OC)c1 (stereo unspecified) | i | i | i | i
CC1(C)Cc2nc(-c3ccccc3)cc(-c3ccccc3)c2CO1 | i | i | i | i
Oc1c(CN2CCCCC2)cc(Br)c2cccnc12 | 98 | i | 58 | i
O=C(COc1cccc(N2C(=O)C3C4C=CC(C5CC45)C3C2=O)c1)c1ccc(Cl)cc1 (stereo unspecified) | i | i | 39 | i
CCc1ccc(C(=O)Nc2ccc(C(=O)O)cc2)cc1 | i | i | 57.9 | i
OC(CN1C2=NCCN2c2ccccc21)c1ccc2c(c1)OCO2 (stereo unspecified) | i | i | 55 | i
Cc1cccc(NC(=O)CN2CCN(C)CC2)c1 | i | i | i | i
O=C(CCc1nc2ccccc2s1)c1ccccc1 | i | i | i | 2.0
Cc1ccc(-n2ncc3c(N4CCCCC4)ncnc32)cc1C | i | i | 73 | i
CC(O)CCC(=O)N/N=C/c1ccc(O)cc1O (stereo unspecified) | i | i | i | i
